Data taken from PubChem BioAssay (NCI).
About 83,000 compounds went through this panel and 20% of them were active in at least one assay; those are over-represented in the sample as a whole.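 48-hour exposure, single concentration, 96-well plates; percent growth endpoint where 0 means no net growth. Active: below 10.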 Active and inactive are the calls of the source.

Tested on: CAKI-1 renal
Assay: NCI-60 one-dose screen, 48 h (100 = growth as untreated, 0 = no growth, -100 = all killed)
Conditions: 10 µM unless noted

| SMILES | growth |
| --- | --- |
| O=C1C=CC2(NN=C(c3ccccc3)N2c2ccc(Cl)cc2)c2cccc(O)c21 (centres undefined) | 84% (inactive) |
| CNC(=O)c1ccc(Nc2ncc(C(F)(F)F)c(NCc3nccnc3N(C)S(C)(=O)=O)n2)cc1 | 0.765% (active) |
| CN(C)C/C=C/C(=O)Nc1cc2c(Nc3ccc(F)c(Cl)c3)ncnc2cc1O[C@H]1CCOC1 | 5.36% (active) |
| COc1cc(Nc2c(C#N)cnc3cc(OCCCN4CCN(C)CC4)c(OC)cc23)c(Cl)cc1Cl | 31% (inactive) |
| Cc1oc2c(C(=O)N/N=C\c3ccc(O)cc3O)c[nH]c2c1C | 1.53% (active) |
| COc1c(OCCCN2CCOCC2)ccc2c3n(c(=NC(=O)c4cnc(N)nc4)nc12)CCN3 | 0.422% (active) |
| c1cn2cc(-c3ccc4cn[nH]c4c3)nc(Nc3ccc(N4CCOCC4)cc3)c2n1 | 39.4% (inactive) |
| CN1CCN(CCOc2cc(OC3CCOCC3)c3c(Nc4c(Cl)ccc5c4OCO5)ncnc3c2)CC1 | 21.7% (inactive) |
| O=C(Cc1ccc(-c2ccc(OCCN3CCOCC3)cc2)cn1)NCc1ccccc1 | 19% (inactive) |
| COc1ccc(F)c(F)c1C(=O)c1cnc(NC2CCN(S(C)(=O)=O)CC2)nc1N | 13.1% (inactive) |
| CCOc1ccc(N=C(C)Nc2ccc(OCC)cc2)cc1 | 122% (inactive) |
| C[C@@H]1COC(Nc2ccc3ncnc(Nc4ccc(OCc5nccs5)c(Cl)c4)c3c2)=N1 | 36.4% (inactive) |
| CCCCCC(=O)OCc1ccc(Cl)c(Cl)c1 | 103% (inactive) |
| C=CC(=O)Nc1cccc(Oc2nc(Nc3ccc(N4CCN(C)CC4)cc3)nc3ccsc23)c1 | -71.4% (active) |
| C1=C\COCc2cc(ccc2OCCN2CCCC2)Nc2nccc(n2)-c2cccc(c2)COC/1 | -44.8% (active) |
| FC(F)c1nc2ccccc2n1-c1nc(N2CCOCC2)nc(N2CCOCC2)n1 | -11% (active) |
| Cc1cnc(Nc2ccc(OCCN3CCCC3)cc2)nc1Nc1cccc(S(=O)(=O)NC(C)(C)C)c1 | -88.3% (active) |
| C=CC(=O)Nc1cc2c(Nc3ccc(F)c(Cl)c3)ncnc2cc1OCCCN1CCOCC1 | -5.99% (active) |
| COc1cc2c(cc1OCCCN1Cc3ccc(OCCCCC(=O)N4CCC(CCN5CCCC5)CC4)cc3C1)N=C(N)C21CCCC1 | 93.9% (inactive) |
| COc1cc(Nc2ncc(F)c(Nc3ccc4c(n3)N(COP(=O)(O)O)C(=O)C(C)(C)O4)n2)cc(OC)c1OC | -54.1% (active) |

| SMILES | growth |
| --- | --- |
| CNC(=O)c1cc(Oc2cccc3nc(Nc4ccc(Cl)c(F)c4)ccc23)ccn1 | 87.9% (inactive) |
| C[C@@H](Oc1cc(C(=O)Nc2ccc(C(=O)N3CCN(C)CC3)cc2)nnc1N)c1c(Cl)ccc(F)c1Cl | 75.5% (inactive) |
| NC1(c2ccc(-c3nc4ccn5c(=O)[nH]nc5c4cc3-c3ccccc3)cc2)CCC1 | 32.3% (inactive) |
| C=CC(=O)N1CCC[C@@H](n2nc(-c3ccc(Oc4ccccc4)cc3)c3c(N)ncnc32)C1 | 32.9% (inactive) |
| Cn1ccnc1C(=O)/C=C/c1ccc(CC(=O)Nc2ccc(C(F)(F)F)cc2)cc1 | 33.5% (inactive) |
| CCNC(=O)Nc1nc2ccc(Oc3ccnc(C(=O)NC)c3)cc2s1 | 92.5% (inactive) |
| O=C(Cn1cncn1)Nc1ccc(-c2nc3ccccc3s2)cc1 | 93.8% (inactive) |
| Cc1ccc(NC(=O)Nc2ccc(Nc3ncnc4sc5c(c34)CCOC5)cc2)cc1Cl | 91.7% (inactive) |
| Cc1cc2c(F)c(Oc3ncnn4cc(OC[C@@H](C)OC(=O)[C@H](C)N)c(C)c34)ccc2[nH]1 | 48.8% (inactive) |
| CC(C)(C)c1nc(-c2cccc(NS(=O)(=O)c3c(F)cccc3F)c2F)c(-c2ccnc(N)n2)s1 | 56.4% (inactive) |
| COC(=O)Nc1nc2ccc(C(=O)c3ccc(N(C)C4COC4)cc3)cc2[nH]1 | 31.2% (inactive) |
| CO[C@H]1C[C@@H]2CC[C@@H](C)[C@@](O)(O2)C(=O)C(=O)N2CCCC[C@H]2C(=O)O[C@H]([C@H](C)C[C@@H]2CC[C@@H](OC(=O)C(C)(CO)CO)[C@H](OC)C2)CC(=O)[C@H](C)/C=C(\C)[C@@H](O)[C@@H](OC)C(=O)[C@H](C)C[C@H](C)\C=C/C=C/C=C/1C | 30.9% (inactive) |
| CO[C@@H](C)Cn1c(=O)n(C)c2cnc3ccc(-c4cncc(C(C)(C)O)c4)cc3c21 | -15.5% (active) |
| NC1=Nc2cc(OCCCN3Cc4ccccc4C3)c(OCC3CC3)cc2C12CCCC2 | 49.9% (inactive) |
| COc1cc2c(Oc3ccc(NC(=O)C4(C(=O)Nc5ccc(F)cc5)CC4)cc3F)ccnc2cc1OCCCN1CCOCC1 | -69% (active) |
| Cc1c(NC(=O)OC[C@@H]2COCCN2)cn2ncnc(Nc3ccc4c(cnn4Cc4cccc(F)c4)c3)c12 | -2.81% (active) |
| Cc1nc(NC(=O)N2CCC[C@H]2C(N)=O)sc1-c1ccnc(C(C)(C)C(F)(F)F)c1 | 17.8% (inactive) |
| COc1cc(NCCCN)c2ncccc2c1 | 97.2% (inactive) |
| Cc1cc(Nc2ncc(Cl)c(Nc3ccccc3S(=O)(=O)C(C)C)n2)c(OC(C)C)cc1C1CCNCC1 | -99.5% (active) |
